CYP2C9 act: CYP2C9 (human) activation. recombinant CYP2C9, luciferin-H conversion, luminescence; stronger effect = higher value; factor 1 = untreated enzyme, 0 = blocked. activation factor at 5 µM. hit rate 1.4% among 96,000;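 active = activation factor of 2 or more for CYP2C9 at a 5 µM dose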;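 note: 0 = sulfaphenazole-blocked wells and 1 = vehicle-only wells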
Target sequence (P11712 whole entry, looked up): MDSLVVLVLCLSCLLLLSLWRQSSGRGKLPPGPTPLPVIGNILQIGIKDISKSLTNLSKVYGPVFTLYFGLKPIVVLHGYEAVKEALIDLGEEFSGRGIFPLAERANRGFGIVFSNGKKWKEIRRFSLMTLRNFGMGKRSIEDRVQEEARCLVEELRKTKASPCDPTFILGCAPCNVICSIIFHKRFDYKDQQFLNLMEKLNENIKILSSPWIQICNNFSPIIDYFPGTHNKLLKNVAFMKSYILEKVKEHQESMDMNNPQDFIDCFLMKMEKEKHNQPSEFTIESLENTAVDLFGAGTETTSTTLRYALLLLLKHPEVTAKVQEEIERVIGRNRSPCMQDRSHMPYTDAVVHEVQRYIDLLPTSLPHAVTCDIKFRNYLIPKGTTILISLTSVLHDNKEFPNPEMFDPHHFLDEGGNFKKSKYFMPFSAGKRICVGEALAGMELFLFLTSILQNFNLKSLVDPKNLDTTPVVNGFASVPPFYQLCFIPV
sEH inh: blocks human soluble epoxide hydrolase activity. P34913. recombinant human sEH enzymatic activity assay. inhibition, % at 2 µM. hit rate 0.34% among 91,000; in the data active = inhibition above about 80%
sEH act: soluble epoxide hydrolase (human) activation; hit rate 0.04% among 91,000; activation, % at 2 µM; P34913; purified human sEH enzymatic activity, activator screen; in the data active = activation above about 37%
CYP2C19 activ: increases human CYP2C19 enzyme activity | recombinant CYP2C19, luciferin-H EGE luminescence; stronger effect = higher value; 0 = fully inhibited enzyme, 1 = untreated enzyme | AID 1025 | 96,000 tested, under 10 active | activation factor at 5 µM;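 active = activation factor of at least 2 at 5 µM in the primary screen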;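 note: 0 = wells with 2.5 mM tranylcypromine and 1 = vehicle-only wells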
CYP2C19 inhib: inhibitors of human CYP2C19; P33261; CYP2C19 Supersomes, luciferin-H EGE luminescence, 30 min; inhibition, % at 5 µM; hit rate 21% among 96,000; AID 778;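 active = CYP2C19 inhibition above a set limit at 5 µM in the primary screen, cut at about 50% in these data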;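 note: plate controls were negative control wells for no effect and 2.5 mM tranylcypromine positive control for full effect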
CYP2C9 inhib: blocks human cytochrome P450 2C9; CYP2C9 Supersomes, luciferin-H conversion, luminescence; inhibition, % at 5 µM; hit rate 20% among 96,000;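 active = blocking of liver enzyme CYP2C9 beyond about 50% at 5 µM, limit read from the data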
The depositor's hits bear a star; . = no result shown. Rows were chosen to be rich in hits. Some 27% of all compounds tested hit in one or more screens of this group.

SMILES | CYP2C9 act | sEH inh | sEH act | CYP2C19 activ | CYP2C19 inhib | CYP2C9 inhib
O=C(COc1ccc(/C=N/NS(=O)(=O)c2ccccc2)cc1)Nc1ccccc1 | 0.3 | 6 | -6 | 0.7 | 29 | 68*
CCn1c(CNC(=O)c2cccc(C)c2)nnc1SCC(=O)NC1CCCCC1C (configuration not stated) | 0.9 | -4 | 8 | 0.9 | 11 | 13
Cc1ccc(-c2nc(CS(=O)(=O)CC(=O)N3CCc4ccccc4C3)c(C)o2)cc1 | 0.3 | . | . | 0.7 | 30 | 72*
CSc1cc(-c2ccccc2)n(Cc2ccccc2Cl)c(=O)c1C#N | 0.4 | -17 | 16 | 0.8 | 20 | 61*
CCc1ccc(NC(=O)Cn2c(SC)nc3ccccc32)cc1 | 0.6 | . | . | 0.8 | 22 | 44
O=C(O)C1CCC(=O)N1Cc1ccccc1Cl (configuration not stated) | 0.9 | . | . | 1 | 4 | 11
CCCNS(=O)(=O)c1ccc(CCC(=O)NCc2ccc3c(c2)OCO3)cc1 | 0.3 | 24 | -24 | 0.2 | 80* | 74*
O=C(c1ccc(Br)o1)N1CCN(c2ncccn2)CC1 | 0.7 | -15 | 13 | 0.8 | 17 | 26
Brc1ccc(OCCOCCOc2cccc3cccnc23)cc1 | . | -54 | 58* | . | . | .
COc1ccc(NC(=O)/C(Cl)=C(/Cl)S(=O)(=O)Cc2ccc(C)cc2)cn1 | 0.5 | -14 | 11 | 0.6 | 36 | 53*
CC(C)(C)NC(=O)C1CCN(C(=O)c2ccc(Br)cc2)CC1 | 1 | 3 | 0 | 1.2 | -17 | 1
O=C(NCc1cccs1)C(Cc1ccccc1)NS(=O)(=O)c1cccs1 (configuration not stated) | . | -5 | 2 | . | . | .
Clc1ncc(CN2CCN(Cc3ccccc3)CC2)s1 | 0.9 | . | . | 0.3 | 74* | 8
COc1cc2nc(SCC(=O)NCc3ccco3)n(Cc3ccc(Cl)cc3)c(=O)c2cc1OC | . | 8 | -6 | . | . | .
CCC(C)(C)n1nnnc1CN(Cc1cccs1)Cc1cc2cc(OC)ccc2[nH]c1=O | 0.4 | . | . | 0.3 | 70* | 59*
O=C(c1cc2ccccc2oc1=O)N(Cc1ccccc1)Cc1ccc2c(c1)OCO2 | . | 2 | 3 | . | . | .
C=CCc1cccc2cc(C(=O)NCc3ccc(C(=O)OCC)o3)c(=O)oc12 | 0.6 | 1 | 0 | 0.6 | 44 | 40
CC(C)c1cc(C(=O)O)n(-c2ccccc2)n1 | 1 | -10 | 4 | 1.1 | -11 | -2
CCOC(=O)c1sc(N)c(C#N)c1CSc1nc2ccc(C)cc2[nH]1 | 0.2 | -14 | 12 | 0.2 | 77* | 76*
O=C(NCc1ccccn1)C1CCCN(S(=O)(=O)c2cccc3nsnc23)C1 (configuration not stated) | 1 | -9 | 10 | 1.1 | -13 | -3
Cc1ccc(Cl)cc1N1CCN(C(=O)CN(C2CCCCC2)S(C)(=O)=O)CC1 | . | -3 | 8 | . | . | .
Cc1ccc(S(=O)(=O)N(C)CCCC(=O)N2CCOCC2)cc1 | 1.1 | -2 | 3 | 0.8 | 16 | -8
O=C(NCCSc1c[nH]c2ccccc12)c1ccc(Br)o1 | 0.1 | 10 | -10 | 0.6 | 43 | 86*
CCOC(=O)CC(=O)CSc1nc2c(C)c(C)ccc2cc1C | 0.5 | -3 | 5 | 0.4 | 61* | 54*
Fc1ccc2[nH]c3c(N4CCN(C5CCCCC5)CC4)ncnc3c2c1 | 0.2 | . | . | 0.3 | 67* | 76*
SMILES | CYP2C9 act | sEH inh | sEH act | CYP2C19 activ | CYP2C19 inhib | CYP2C9 inhib
O=C(NCc1cccnc1)c1ccc(S(=O)(=O)N2CCCCC2)cc1 | 0.5 | 4 | -4 | 0.4 | 61* | 47
Cc1cc(=O)oc2cc(OCC(=O)OCC(=O)NCc3ccc4c(c3)OCO4)ccc12 | 1.6 | 2 | 0 | 0.6 | 39 | -63
CN(Cc1ccccc1)Cc1nc2c(c(=O)n(C)c(=O)n2C)n1Cc1ccc(F)cc1 | 0.3 | -17 | 18 | 0.7 | 26 | 72*
Cc1cc(OCCCC(=O)N2CCCCC2)cc(C)c1Cl | 1 | -17 | 20 | 0.1 | 93* | -2
COC(=O)c1ccc(OC)cc1OCC(=O)N1CCN(c2ccc(F)cc2)CC1 | 0.7 | -15 | 18 | 0.4 | 64* | 32
CC(=O)Nc1cccc(C(=O)OCc2ccccc2)c1 | 1.3 | -22 | 21 | 0 | 98* | -32
CCCCn1c(SCC2CCCCO2)nc2cc(S(N)(=O)=O)ccc21 (configuration not stated) | 0.5 | 1 | -1 | 0.9 | 7 | 46
CCOC(=O)c1ccccc1NC(=O)CSc1nc2ccccc2n1CC(=O)N1CCCC1 | 0.1 | 2 | 1 | 0.2 | 82* | 87*
CCOC(=O)C1=C(C)NC(=O)NC1c1ccc(OC(=O)c2ccco2)cc1 (configuration not stated) | . | 0 | 0 | . | . | .
CCOC(=O)C(NC=O)(NC(C)(C)C)C(=O)OCC | 1 | -2 | 4 | 1 | -1 | -3
CC(=O)c1c(C)[nH]c(C(=O)CSc2nnc(-c3ccc(Cl)cc3)n2CC2CCCO2)c1C (configuration not stated) | 0.9 | -12 | 12 | 0.9 | 9 | 11
N#Cc1nc(-c2ccccc2F)oc1NCc1ccccc1 | 0.3 | -10 | 12 | 0.6 | 38 | 66*
Cc1ccc(-n2ccc(=O)c(-c3ccnc(SCc4cccc(Cl)c4)n3)n2)cc1 | 0.4 | -3 | 4 | 0.8 | 20 | 56*
CC(=O)c1ccc(-n2nncc2C)cc1 | 0.9 | -3 | 2 | 1 | -3 | 11
CCn1c(SCC(=O)Nc2ccc(C)cc2)nnc1-c1ccc(O)cc1 | . | -1 | 2 | . | . | .
CC1(C)Cc2ccccc2C2CC(O)C(=O)N21 (configuration not stated) | 1.1 | -8 | 7 | 1.1 | -6 | -9
COc1cc(NC(=S)NN2CCOCC2)cc(OC)c1 | . | -1 | -1 | . | . | .
COC(=O)c1nn(-c2ccccc2)c(Sc2ccc(OC)cc2)c1/C=N/O | 0.6 | -3 | 1 | 0.7 | 27 | 43
COc1ccc(C2N3CC4(C)CN2CC(C)(C3)C4O)cc1 (configuration not stated) | 1 | -3 | 3 | 1.2 | -18 | -4
CC(C)Oc1cccc(-c2nnc(SCC(=O)Nc3ccc4c(c3)OCCO4)n2N)c1 | 0.3 | 2 | -2 | 0.5 | 50* | 71*
O=C(N1CCN=C1SCc1cccnc1)C12CC3CC(CC(C3)C1)C2 | 0.9 | -3 | 6 | 0.2 | 83* | 9
CC(CN(C)Cc1ccccc1)OC(=O)c1cccs1 (configuration not stated) | . | 4 | -6 | . | . | .
